Bioassay records (PubChem)
HP1b chromo inh: HTS for Inhibitors of HP1-beta Chromodomain Interactions with Methylated Histone Tails; Potency, µM (titrated, usually from 114 µM), for the others: top-dose activity change, negative = inhibition, hits mostly inhibitors; AID 540317, 2011; 390,000 compounds, 0.56% hits; Chromobox protein homolog 1 (Homo sapiens), P83916; AlphaScreen HP1-beta / biotin-H3K9me3 peptide binding; further: nearly all actives have a fitted effect of over 70% in size
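HP1-beta protein (50 nM final) preincubated 30 min at room temperature with biotinylated H3(1-18)K9me3 peptide (50 nM) in PBS pH 7.4, 0.01% Tween-20, then compound added for 30 min. AlphaScreen streptavidin donor/nickel chelate acceptor beads (10 ug/mL final), 30 min dark, luminescence read.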
L3MBTL1 block: qHTS Assay for the Inhibitors of L3MBTL1; Lethal(3)malignant brain tumor-like protein 1 (Homo sapiens), Q9Y468; AlphaScreen L3MBTL1–H3K9me1 peptide binding; 230,000 compounds, 0.66% hits; Potency, µM (series often up to 57.1 µM), for inactives: top-dose activity, negative = inhibition, actives largely listed as inhibitors; further: on the % scale 0 is the no-effect control and ±100 the full control effect; nearly all actives have a fitted effect of over 60% in size
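AlphaScreen assay: L3MBTL1 (50 nM final) was preincubated 30 min at room temperature with biotinylated H3(1-15)K9me1 peptide (75 nM final), then 30 min with library compounds; streptavidin donor and nickel chelate acceptor beads (10 ug/mL final) added, 30 min dark.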
JMJD2A Tudor: qHTS Assay for Inhibitors of JMJD2A-Tudor Domain. 390,000 compounds, 4.4% hits. Potency, µM (highest dose often 114 µM), for the others: at the top dose activity change, negative = inhibition, hits mostly inhibitors. AID 504339, 2011. Lysine-specific demethylase 4A (Homo sapiens), O75164. AlphaScreen JMJD2A-Tudor / H3K4me3 peptide binding; further: on the % scale 0 is the no-effect control and ±100 the full control effect; nearly all actives have a fitted effect of over 50% in size
Sfp PPTase inh: qHTS Assay for Inhibitors of Bacillus subtilis Sfp phosphopantetheinyl transferase (PPTase); Potency, µM, without a hit: largest response in the series, negative = inhibition, hits mostly inhibitors; 310,000 compounds, 3.5% hits; Biochemical Sfp PPTase activity, qHTS; AID 1490, 2009; 4'-phosphopantetheinyl transferase ffp (Bacillus subtilis), Q9F4F7;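 further: the enzyme is Sfp with the accession as filed and its product quenches rhodamine fluorescence; 0% = enzyme reaction without inhibitor and -100% = no enzyme wells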
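Buffer: 50 mM Hepes-Na pH 7.6, 10 mM MgCl2, 0.01% Nonidet P-40, 0.01% BSA. Enzyme 15 nM, pre-exposed to compound 15 min; substrates then added and fluorescence change tracked over 30 min.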
BAZ2B block: qHTS Assay for Inhibitors of BAZ2B | Bromodomain adjacent to zinc finger domain protein 2B (Homo sapiens), Q9UIF8 | AlphaScreen BAZ2B-H3K14Ac peptide displacement | Potency, µM (titrated, usually from 114 µM), for the others: top-dose activity change, negative = inhibition, actives largely listed as inhibitors | 360,000 compounds, 4.4% hits; further: on the % scale 0 is the no-effect control and ±100 the full control effect; nearly all actives have a fitted effect of over 60% in size
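AlphaScreen luminescence quantifies BAZ2B engagement of H3K14Ac peptide; the protein and biotinylated peptide are both at 50 nM final, buffer PBS pH 7.4 with 0.01% Tween-20, all steps at room temperature.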
G9a block: qHTS Assay for Inhibitors of Histone Lysine Methyltransferase G9a; Histone-lysine N-methyltransferase EHMT2 (Homo sapiens), Q96KQ7; G9a H3K9 monomethylation, AlphaScreen, 2 h; Potency, µM (series often up to 102 µM), inactives show at the highest dose activity, negative = inhibition, usual class: inhibitors; 350,000 compounds, 8.8% hits; AID 504332, 2011; further: on the % scale 0 is the no-effect control and ±100 the full control effect; nearly all actives have a fitted effect of over 75% in size
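Signal arises when biotinylated H3K9 peptide, once monomethylated, bridges streptavidin donor and antibody-captured acceptor beads. Enzyme at 20 nM was preincubated 15 min with test compounds; peptide 500 nM and SAM 20 uM then reacted for 2 h.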
* marks the source's active call; other numbers are inactive results; [ ] = another dose, or the depositor's remark. This is a sample that favours compounds with a hit; in the whole collection about 12% have one here. The call rests on the fitted dose curve; in most records, active means well fitted curve in the direction sought with a large enough effect; inconclusive means small, poorly fitted or top-dose-only effect, or another doubt; inactive means no such curve, though single readings can be large; an effect the other way counts as inactive or inconclusive. Potency means the concentration at half of the fitted maximal effect.

How did CC(=O)Nc1ccc(NC(=O)C(NC(=O)C2CCC(C)CC2)C(C)C)cc1 (stereo not given) do in these assays?
HP1b chromo inh: 24%; JMJD2A Tudor: -9%; BAZ2B block: 6%; G9a block: -31%[59 µM]

How did N#Cc1ccc(C(=O)OCC(=O)Nc2ccc(N3CCOCC3)cc2)cc1 do in these assays?
HP1b chromo inh: 25%; L3MBTL1 block: -1%; JMJD2A Tudor: -7%; Sfp PPTase inh: -2%; G9a block: 10µM*

What do the screens show for `Cc1ccc(NC(=O)CN2C(=O)S/C(=C\c3cc(C)n(-c4cccc(C(=O)O)c4)c3C)C2=O)cc1`?
HP1b chromo inh: -13%; L3MBTL1 block: -29%; JMJD2A Tudor: 56µM*; Sfp PPTase inh: -27%; BAZ2B block: 45µM*

How did CCOC(=O)C1=C(O)/C(=C\c2ccc(O)c(OCC)c2)N=C1C do in these assays?
HP1b chromo inh: 1%; L3MBTL1 block: -4%; JMJD2A Tudor: -7%; Sfp PPTase inh: -1%; BAZ2B block: -19%; G9a block: inconclusive

How did CCNC(=S)NNC(=O)c1cc(-c2cccc(C)c2)nc2ccccc12 do in these assays?
HP1b chromo inh: 9%; L3MBTL1 block: -3%; JMJD2A Tudor: -19%; Sfp PPTase inh: -10%; BAZ2B block: -6%; G9a block: inconclusive

How did CCn1c(=O)c(-[n+]2ccccc2)c(O)c2ccccc21 do in these assays?
HP1b chromo inh: 36%; L3MBTL1 block: 3%; JMJD2A Tudor: -11%; Sfp PPTase inh: 13µM*; BAZ2B block: 6%; G9a block: inconclusive

What do the screens show for `CC(Sc1nnc2ccccn12)C(N)=O` (stereo not given)?
HP1b chromo inh: 20%; L3MBTL1 block: 15%; JMJD2A Tudor: 6%; Sfp PPTase inh: 11%; BAZ2B block: -2%; G9a block: 2%

What do the screens show for `Brc1nnc2n1-c1ccccc1Sc1ccccc1-2`?
HP1b chromo inh: 8%; L3MBTL1 block: -1%; JMJD2A Tudor: -7%; Sfp PPTase inh: 1%; BAZ2B block: 10%; G9a block: -23%[59 µM]

Results for CCCCCc1ccc(OCCCC[n+]2cccc(C)c2)c(CCCCC)c1 ?
HP1b chromo inh: 2%; L3MBTL1 block: 2%; JMJD2A Tudor: -26%; Sfp PPTase inh: -8%; BAZ2B block: -34%; G9a block: inconclusive

Results for C#CC1(O)CCC2C3CCc4cc(O)cc(C)c4C3CCC21C (stereo not given) ?
HP1b chromo inh: 1%; JMJD2A Tudor: -24%

How did CCOC(=O)C1CCN(C(=O)c2cnn(-c3ccc(F)cc3)c2-n2cccc2)CC1 do in these assays?
HP1b chromo inh: 49%; JMJD2A Tudor: -18%; BAZ2B block: -22%; G9a block: -34%[59 µM]

Results for Cc1cccc(CN2CCN(C(c3ccccc3)c3ccc(Cl)cc3)CC2)c1 (stereo not given) ?
HP1b chromo inh: 60%; L3MBTL1 block: -13%; JMJD2A Tudor: 79µM*; Sfp PPTase inh: -2%; BAZ2B block: 50µM*; G9a block: inconclusive

Results for CC1(C)Cc2c(sc3[nH]c(=S)n(Cc4ccco4)c(=O)c23)CO1 ?
HP1b chromo inh: -8%; L3MBTL1 block: -1%; JMJD2A Tudor: inconclusive; Sfp PPTase inh: 14µM*; BAZ2B block: -3%; G9a block: 50µM*

Results for Cc1cccc(NC(=O)CSc2ccc(-c3ccco3)nn2)c1C ?
HP1b chromo inh: 33%; L3MBTL1 block: -17%; JMJD2A Tudor: -12%; Sfp PPTase inh: 22µM*; BAZ2B block: -12%; G9a block: -13%[59 µM]

Results for NC(=O)c1cc[n+](CC2=C(C(=O)[O-])N3C(=O)[C@@H](NC(=O)Cc4cccs4)[C@@H]3SC2)cc1 ?
Sfp PPTase inh: -11%; G9a block: 7.9µM*

How did CC1(c2ccccc2)CC(c2ccccc2)=C(C#N)C(=O)N1 (stereo not given) do in these assays?
HP1b chromo inh: 23%; JMJD2A Tudor: -11%

How did Cc1nn(CCC(=O)NNC(=S)Nc2cccc(Cl)c2)c(C)c1[N+](=O)[O-] do in these assays?
HP1b chromo inh: -12%; L3MBTL1 block: 13%; JMJD2A Tudor: -13%; Sfp PPTase inh: -7%; BAZ2B block: -2%; G9a block: 8.9µM*

What do the screens show for `CCC(C)N(C(=O)COC(=O)c1nc2nc(C)cc(C)n2n1)C1CCS(=O)(=O)C1` (stereo not given)?
HP1b chromo inh: 28%; L3MBTL1 block: 7%; JMJD2A Tudor: -1%; BAZ2B block: -4%; G9a block: 16µM*

Results for O=C(Cn1cnc2c(oc3ccccc32)c1=O)Nc1ccccc1C(F)(F)F ?
HP1b chromo inh: 18%; JMJD2A Tudor: -31%; BAZ2B block: -2%; G9a block: -32%[59 µM]

How did C#CCOCCOCCOCCNc1nc(N2CCOCC2)nc(N2CCN(C(=O)[C@H](CCCCN)n3cc(CCCC)nn3)CC2)n1 do in these assays?
HP1b chromo inh: 21%; JMJD2A Tudor: -20%

Results for CCN(CC)C(=O)c1sc(NC(=O)c2ccncc2)c(C(=O)OC)c1C ?
HP1b chromo inh: -8%; L3MBTL1 block: 5%; JMJD2A Tudor: -7%; Sfp PPTase inh: 28µM*; BAZ2B block: 10%; G9a block: inconclusive

What do the screens show for `Fc1ccccc1SCc1nnc(-c2ccccc2Br)o1`?
HP1b chromo inh: -11%; L3MBTL1 block: 57%; JMJD2A Tudor: 11µM*; Sfp PPTase inh: -30%; BAZ2B block: 84%; G9a block: -10%

How did COCCNC(=O)c1c(C)oc2nc(C)nc(N3CCOCC3)c12 do in these assays?
HP1b chromo inh: 12%; JMJD2A Tudor: -15%; BAZ2B block: 12%[57.1 µM]; G9a block: -3%[59 µM]

How did COC(=O)CCc1c(C)nc(N)[nH]c1=O do in these assays?
HP1b chromo inh: 44%; JMJD2A Tudor: 10%; Sfp PPTase inh: 13%; BAZ2B block: 7%; G9a block: 2%[59 µM]
